This note sets out measurements from PubChem BioAssay (NCI).

SMILES strings stand for the structures. The panel holds about 83,000 compounds, 20% with a hit somewhere; the sample as a whole holds those more often.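 For each line, cells grew in 96-well plates with the test compound present at a single concentration for 48 hours.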 A number with no mark means an inactive call. Activity calls are given as the source filed them. How the source made its calls: active means growth percent below 10; inactive means the rest.

The assay has as its system MDA-MB-468 breast. The experiment in a line: NCI-60 one-dose screen, 48 h (100 = growth as untreated, 0 = no growth, -100 = all killed). The settings on record: 10 µM unless noted.
As to `CC(=O)[C@H]1CC[C@H]2[C@@H]3CC[C@H]4C[C@H](N)CC[C@]4(C)[C@H]3CC[C@]12C`, the growth was 64.1%.

Regarding `N#Cc1nc(-c2ccccc2)oc1N1CCC(S(=O)(=O)F)CC1`, the growth is 110%.

Turning to `COc1ccccc1[As]=[As]c1ccccc1OC` (stereo not given), the growth is -94.8% (active).

Turning to `C[CH2][Pb]([CH2]C)([CH2]C)[O]C(=O)COC`, the growth was -49.3% (active).

Turning to `COc1ccc(C(c2ccc(OC)cc2)C(Cl)(Cl)Cl)cc1`, the growth is 18%.

Take `Cc1cc(N(CCCl)CCCl)ccc1C=Nc1ccc(-c2csc(-c3ccccc3)n2)cc1`: the growth is 3.69% (active).

Consider `Cc1ccc2oc(=O)c3c(c2c1)OC(N)=C(C#N)C3c1ccco1` (stereo not given), for which the growth was 91.4%.

In the case of `C[C@]12C[C@H](O)[C@H]3[C@@H](CCC4=CC(=O)CC[C@@]43C)[C@@H]1CC[C@@H]2O`, the growth is 99.7%.

`C[C@@H]1C/C=C\C(=O)O[C@H](/C=C/C#C/C=C/C(C)(C)[C@@H](O)c2cccc(O)c2Br)[C@@H](C)/C=C/[C@H](C)C[C@H](OC(N)=O)C1`: the growth was 33.6%.

For `O=[N+]([O-])c1cnc[nH]1`, the growth is 108%.

Take `COc1cccc2c1C(=O)c1c(O)c3c(c(O)c1C2=O)CC(O)(/C(C)=N/NC(=O)CCC(=O)N/N=C(\C)C1(O)Cc2c(O)c4c(c(O)c2C(OC2CC(N)C(O)C(C)O2)C1)C(=O)c1c(OC)cccc1C4=O)CC3OC1CC(N)C(O)C(C)O1` (stereo not given): the growth is -35.7% [5 µM] (active).

With `C=C=[CH][Sn]([c]1ccccc1)([c]1ccccc1)[c]1ccccc1`, the growth was -66.5% (active).

As to `CCCC(C)C1(CC)C(=O)NC(=O)N(C)C1=O` (stereo not given), the growth is 94.2%.

Turning to `COC(=O)[C@@H](C)C[C@H](Cc1ccc(F)cc1)NC(=O)c1csc([C@@H](C[C@H](C(C)C)N(C)C(=O)[C@@H](NC(=O)[C@H]2CCCCN2C)C(C)C)OC(C)=O)n1`, the growth is 21%.

`CCOC(=O)C1C(C=C(C)C)C1(C)C` (stereo not given): the growth was 107%.

Regarding `CC1=C2C(=O)[C@H]3[C@@H](CC=C4C[C@@H](O)CC[C@@]43C)[C@@H]2CC[C@]12O[C@@H]1C[C@H](C)CN[C@H]1[C@H]2C`, the growth was 85.6%.

Consider `CCC1CN1P(=O)(OCCOC)N1CC1CC` (stereo not given), for which the growth is 110%.

Consider `CCCN1C(=O)NC(=O)C(CC)(N2C(=O)c3c(F)c(F)c(F)c(F)c3C2=O)C1=O` (stereo not given), for which the growth was -50.8% (active).

Take `CC(=O)[O][Hg][c]1c(N)c(C)cc(C)c1F`: the growth is -26.7% (active).

In the case of `Cc1ccc(N)cc1[As]=[As]c1cc(N)ccc1C` (stereo not given), the growth was -92.9% (active).

For `O=C1C=CC(=O)C2C1C1(Cl)C(Cl)=C(Cl)C2(Cl)C1(Cl)Cl` (stereo not given), the growth was 5.2% (active).

For `O=[N+]([O-])c1cccc([As]=[As]c2cccc([N+](=O)[O-])c2)c1` (stereo not given), the growth is -78.5% (active).

For `CCCCCCCCCCCCOc1ccc(C(=O)Oc2ccc(CSP3(=O)OCC4OC(n5cnc6c(N)ncnc65)C(F)C4OP(=O)(O)OCC4OC(n5ccc(=O)[nH]c5=O)C(F)C4O3)cc2)cc1` (stereo not given), the growth is 108%.

For `[N-]=[N+]=CC(=O)CCC(=O)C=[N+]=[N-]`, the growth is 113%.

Turning to `COc1ccc(C(=O)c2ccc([As]=O)cc2)cc1` (stereo not given), the growth is -74.8% (active).

Regarding `O=C(O)C(O)C(O)C1[O][Sb]([c]2ccc([N+](=O)[O-])cc2)[O]C1CO` (stereo not given), the growth was 98.2%.

On to `CNC(=O)CCl`, for which the growth is 100%.

As to `CCC(=O)Nc1ccc(Cl)c(Cl)c1`, the growth is 101%.

On to `NC(N)=N/N=C\c1c[nH]c2ccc(Br)cc12`, for which the growth was -6.01% (active).

With `[Cl][Hg][c]1ccc2ccccc2c1`, the growth is -83.2% (active).

As for `CC12CCC3C4CCC(=O)C=C4CCC3C1CC1CC(=O)OC12` (stereo not given), the growth is 102%.

As to `O=[N+]([O-])CC(O)C(Cl)(Cl)Cl` (stereo not given), the growth is 102%.

With `c1ccc(CCN2CCCCC2)nc1`, the growth was 107%.

Turning to `Nc1ccc(Cl)cc1`, the growth was 97%.

`C[C@]12CC[C@H]3[C@@H](CC=C4c5nc(-c6ccc(Br)cc6)sc5CC[C@@]43C)[C@@H]1CC[C@@H]2O`: the growth is 110%.

For `Cc1ccc(C(=O)NCCCOc2ccc(N)cc2Cl)cc1S(=O)(=O)F`, the growth was 84.6%.

Regarding `O=C(O)c1[nH]c(=O)[nH]c(=O)c1F`, the growth was 107%.

As to `COc1cc(/C=C/[N+](=O)[O-])cc(Br)c1OC`, the growth is -34.7% (active).

As to `COc1cc(/C=N/C2=C(C#N)C(c3ccco3)c3c(c4cc(C)ccc4oc3=O)O2)cc(OC)c1OC` (stereo not given), the growth is 109%.

With `CC1=C2C(=C[C@@](C)(COC(=O)c3ccc(S(=O)(=O)F)cc3)[C@@H]2OC(=O)c2ccc(S(=O)(=O)F)cc2)C(=O)[C@](C)(O)C12CC2`, the growth is -76.8% (active).
